# Laboratory results taken from PubChem BioAssay (Tox21).
# “And” between values parts separate entries of the source, which are not always exact repeats. Equal values may be shown once. Records with an inconclusive call do not appear. Where a call stands in place of a potency, no number is given. Some compounds were tested as several samples or in several runs, with calls that do not always agree. The source made the active and inactive calls. Unless noted, calls follow the shape of the dose curve; as a rule, active = well fitted curve in the direction sought with a large enough effect in the repeat runs; inconclusive = weak or mixed curves; inactive = no such curve, though single readings can be large; an effect the other way counts as inactive or inconclusive.
# Key:
# [1] = qHTS assay to identify small molecule agonists of the hypoxia (HIF-1) signaling pathway - cell viability counter screen (AID 1224844; calls by dose curve; also: nearly all actives have a fitted effect of over 50% in size; also: potency is read from the fitted curve at half-maximal effect)
# How it was run: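 Same wells as the HIF-1 reporter screen; ME-180 cells carrying HRE-bla, 17 hr treatment at 37C; CellTiter-Glo luminescence read after 30 min at room temperature.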
# [2] = qHTS assay to identify small molecule agonists of H2AX (AID 1224845; active = well fitted activation curve with a large enough effect in the signal ratio in the repeat runs, not every such curve was filed as active; the % refers to the signal ratio)
# How it was run: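 Wild-type CHO-K1 cells, plated overnight, exposed 3hr at 37C to 15 concentrations (0.76% DMSO final). Lysed, then HTRF anti-pH2AX (S139) cryptate and anti-H2AX-d2 antibodies, 24 hr room temperature; 665/620 nm emission read.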
# [3] = qHTS assay to identify small molecule agonists of the hypoxia (HIF-1) signaling pathway (AID 1224846; active = well fitted activation curve with a large enough effect in the signal ratio in the repeat runs, not every such curve was filed as active; the % refers to the signal ratio)
# How it was run: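 In ME-180 cells bearing an HRE-bla construct, 17 h treatment with DMSO-dissolved compounds at 37C was followed by CCF4-AM loading to quantify reporter induction.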
# [4] = qHTS assay to identify small molecule agonists of H2AX - cell viability counter screen (AID 1224847; calls by dose curve; also: top concentration of the series differs between compounds; nearly all actives have a fitted effect of over 30% in size)
# How it was run: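 Compounds tested at 15 concentrations were incubated 3 hr at 37C with wild-type CHO-K1 cells; cellular ATP-based luminescence (CellTiter-Glo) indicated viability.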
# [5] = qHTS assay to identify small molecule antagonists of the estrogen related receptor (ERR) signaling pathway from Tox21 library (AID 1224848); also: nearly all actives have a fitted effect of over 50% in size; also: potency is read from the fitted curve at half-maximal effect
# How it was run: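 Compounds dissolved in DMSO are pin-transferred onto ERR reporter cells (2,000 per well) that have settled for 6 h at 37 C. Plates then incubate 18 h at 37 C before ONE-Glo luciferase reagent and a luminescence read 30 min later.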
# [6] = qHTS RealTime-Glo MT Cell Viability Assay in HepG2 cells - 24 hour (AID 1224867); also: nearly all actives have a fitted effect of over 50% in size
# How it was run: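 HepG2 cells (600/well) were dispensed with RealTime-Glo reagents, incubated 5 h at 37 °C, then treated with compounds in DMSO for up to 40 h. Nonlytic NanoLuc luminescence reflecting viable cells was read at each stated time point.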
# [7] = qHTS RealTime-Glo MT Cell Viability Assay in HEK293 cells - 32 hour (AID 1224868); also: top concentration of the series differs between compounds; nearly all actives have a fitted effect of over 50% in size
# How it was run: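 HEK293 cells seeded with NanoLuc/prosubstrate reagent, rested 5 h at 37 C, then dosed and kept at 37 C up to 40 h. Nonlytic real-time luminescence from viable cells read at 0, 8, 16, 24, 32 and 40 h.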
# [8] = A CellTox Green Cytotoxicity Assay to monitor cytotoxicity in HEK293 cells - 0 hour (AID 1224869); also: nearly all actives have a fitted effect of over 50% in size
# How it was run: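 Homogeneous no-lysis format: HEK293 cell suspension mixed with CellTox Green reagent, seeded, incubated 5 h at 37 C/5% CO2, then dosed by pintool with compound in DMSO.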
# [9] = qHTS RealTime-Glo MT Cell Viability Assay in HepG2 cells - 40 hour (AID 1224870); also: nearly all actives have a fitted effect of over 50% in size
# How it was run: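 HepG2 cells (600/well) mixed with RealTime-Glo MT reagent, settled 5 h at 37 C/5% CO2 before compound addition. Nonlytic NanoLuc luminescence from viable-cell prosubstrate reduction read repeatedly during 40 h treatment at 37 C.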
# [10] = qHTS assay to identify small molecule agonists of the estrogen related receptor (ERR) signaling pathway from Tox21 library (AID 1224849; calls by dose curve; also: nearly all actives have a fitted effect of over 15% in size); conditions: ERR reporter cell line, ONE-Glo luciferase, 18 h
# How it was run: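 Reporter cells (ERR, NTP source) treated with Tox21 10K compounds 18 h, 37 C. Readout: ONE-Glo luminescence, 30 min RT.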
Structure (SMILES),Potency [1],Potency [2],outcome [3],Potency [4],Potency [5],Potency [6],Potency [7],Potency [8],Potency [9],"activity change, positive = activation ([10]; at 42.5 µM (top of the series))","activity change, positive = activation ([10]; at 92.4 µM (top of the series))"
CC(C)(CO)CO,inactive,inactive,inactive,inactive,inactive,inactive,inactive,inactive,inactive,,
CCCOC(=O)NCCCN(C)C,inactive,inactive,inactive,inactive,,inactive,inactive,inactive,inactive,,
CCCCCCCCCCCCCC(=O)O,inactive,inactive,inactive,inactive,inactive,inactive,inactive,inactive,inactive,,
Cc1ccc(C(C)C)cc1,inactive,inactive,inactive,inactive,,inactive,inactive,inactive,inactive,,
CC1=CC(=O)CC(C)(C)C1,4.49 µM (active) and inactive,inactive,inactive,inactive,14.1 µM (active) and inactive,inactive,inactive,inactive,inactive,,
CC(COCC(C)OC(=O)c1ccccc1)OC(=O)c1ccccc1 (configuration not stated),inactive,inactive,inactive,inactive,inactive,inactive,,inactive,inactive,,
OC[C@H]1O[C@@H](Oc2ccc(O)cc2)[C@H](O)[C@@H](O)[C@@H]1O,inactive,inactive,inactive,inactive,inactive,inactive,inactive,inactive,inactive,7.9% (inactive),7.42% (inactive)
COC(=O)CCCCC(=O)OC,inactive,inactive,inactive,inactive,,inactive,inactive,inactive,inactive,,
Nc1cccc(C(F)(F)F)c1,inactive,inactive,inactive,inactive,inactive,inactive,inactive,inactive,inactive,,2.57% (inactive) and 2.05% (inactive)
O=C1OC(=O)c2c(Cl)c(Cl)c(Cl)c(Cl)c21,inactive,inactive,inactive,inactive,inactive,inactive,inactive,inactive,inactive,,
COC(=O)OC,inactive,inactive,inactive,inactive,inactive,inactive,inactive,inactive,inactive,,8.59% (inactive) and 5.73% (inactive)
C[n+]1ccn(CCO)c1,inactive,inactive,inactive,inactive,inactive,inactive,inactive,inactive,inactive,,
COc1ccccc1[N+](=O)[O-],inactive,inactive,inactive,inactive,inactive,inactive,inactive,inactive,inactive,,2.88% (inactive)
CS(=O)(=O)c1ccc(Cl)cc1,inactive,inactive,inactive,inactive,inactive,inactive,inactive,inactive,inactive,,
CC[N+](CC)(CC(=O)Nc1c(C)cccc1C)Cc1ccccc1,inactive,inactive,inactive,inactive,,inactive,inactive,inactive,inactive,,
O=C(O)Cc1c[nH]c2ccccc12,inactive,inactive,inactive,inactive,inactive,inactive,inactive,inactive,inactive,,
C1CCCNCC1,inactive,inactive,inactive,inactive,inactive,inactive,inactive,inactive,inactive,,
CCc1cccc(O)c1,inactive,inactive,inactive,inactive,,inactive,inactive,inactive,inactive,,
CC(=O)OCc1ccc2c(c1)OCO2,inactive,inactive,inactive,inactive,inactive,inactive,inactive,inactive,inactive,,
CC(=O)OCCC(C)C,inactive,inactive,inactive,inactive,inactive,inactive,inactive,inactive,inactive,,
COc1c2ccoc2cc2oc(=O)ccc12,inactive,inactive,inactive,inactive,,inactive,inactive,inactive,inactive,,
Cc1ccccc1C=O,inactive,inactive,inactive,inactive,,inactive,inactive,inactive,inactive,,
O=[N+]([O-])c1cc(C(F)(F)F)ccc1Cl,inactive,inactive,inactive,inactive,inactive,inactive,inactive,inactive,inactive,,3.85% (inactive)
COC(=O)/C=C\C(=O)OC,inactive,inactive,inactive,inactive,inactive,inactive,inactive,inactive,inactive,,
CC(=O)C(C)C,inactive,inactive,inactive,inactive,,inactive,inactive,inactive,inactive,,
